An excerpt weighted towards active compounds, which were near 5.8% of everything screened.
KB-3-1 cytotox: kills parental KB-3-1 adenocarcinoma cells; Potency, µM (top dose mostly 46.1 µM), actives largely listed as cytotoxic; actives 1.4% (n = 400,000); KB-3-1 viability, CellTiter-Glo ATP luminescence, 72 h; note: % is set by controls: 0 for no effect and ±100 for the full control effect; nearly all actives have a fitted effect of over 60% in size
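72 h, 37 °C compound treatment of KB-3-1 parental cells; CellTiter-Glo added, 10 min, luminescence read. Data corrected against DMSO-only plates and normalized before curve fitting.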
MCF10A rereplic: DNA re-replication induction in MCF 10a cells; MCF 10A DNA re-replication, Hoechst nuclear intensity, 48 h; Potency, µM (highest dose often 46.1 µM), inactives show top-dose activity, positive = re-replication, hits mostly activators; actives 2.9% (n = 350,000); note: % of control where 0% means no effect; nearly all actives have a fitted effect of over 50% in size
PINK1 modulator: modulators of PINK1 expression; actives 0.2% (n = 410,000); PINK1 immunofluorescence, high-content cytometry, 24 h; Potency, µM (doses to about 76.6 µM), for inactives: at the top dose activation (PINK1 increase), actives largely listed as activators; active = well fitted activation curve with a large enough effect; inconclusive = small, poorly fitted or top-dose-only effect; cell line not stated here; note: % of control where 0% means no effect; nearly all actives have a fitted effect of over 65% in size
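PINK1 protein, normally rapidly degraded, was detected by immunofluorescence after 24 hour compound treatment of a stable cell line. Titration data (5 concentrations) came from laser-scanning cytometry, with CCCP-treated wells as controls.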
SW480 rerep: induces DNA re-replication in SW480 colon adenocarcinoma cells; AID 624297; Potency, µM (series often up to 46.1 µM), without a hit: at the top dose re-replication activation, usual class: activators; SW480 DNA re-replication, Hoechst DNA content imaging, 48 h; actives 1.8% (n = 340,000); note: % of control where 0% means no effect; nearly all actives have a fitted effect of over 55% in size
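Image-based DNA-content assay: after two days of treatment, nuclei were labelled with the DNA dye Hoechst and imaged, and hits were compounds raising the count of nuclei showing high fluorescence intensity.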
KB-V1 cytotox: kills drug-selected multidrug resistant KB-V1 cells. KB-V1 MDR cells viability, CellTiter-Glo, 72 h. Potency, µM (titrated, usually from 46.1 µM), most hits filed as cytotoxic. actives 3.4% (n = 400,000). AID 1347076; note: % is set by controls: 0 for no effect and ±100 for the full control effect; nearly all actives have a fitted effect of over 60% in size
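Luminescent ATP read-out (CellTiter-Glo, 10 min) measures survival of drug-selected KB-V1 MDR cells after 72 h, 37 degrees C compound exposure. Medium: phenol-red-free DMEM, 10% FBS. Values from fitted concentration-response curves.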
12-LOX inh: inhibitors of human 12S-lipoxygenase ALOX12; P18054; purified 12hLO, xylenol orange hydroperoxide absorbance; Potency, µM (doses to about 108 µM), inactives show at the highest dose activity change, negative = inhibition, actives largely listed as inhibitors; actives 1.1% (n = 580,000); note: % is set by controls: 0 for no effect and ±100 for the full control effect
Target sequence (P18054 whole entry, looked up): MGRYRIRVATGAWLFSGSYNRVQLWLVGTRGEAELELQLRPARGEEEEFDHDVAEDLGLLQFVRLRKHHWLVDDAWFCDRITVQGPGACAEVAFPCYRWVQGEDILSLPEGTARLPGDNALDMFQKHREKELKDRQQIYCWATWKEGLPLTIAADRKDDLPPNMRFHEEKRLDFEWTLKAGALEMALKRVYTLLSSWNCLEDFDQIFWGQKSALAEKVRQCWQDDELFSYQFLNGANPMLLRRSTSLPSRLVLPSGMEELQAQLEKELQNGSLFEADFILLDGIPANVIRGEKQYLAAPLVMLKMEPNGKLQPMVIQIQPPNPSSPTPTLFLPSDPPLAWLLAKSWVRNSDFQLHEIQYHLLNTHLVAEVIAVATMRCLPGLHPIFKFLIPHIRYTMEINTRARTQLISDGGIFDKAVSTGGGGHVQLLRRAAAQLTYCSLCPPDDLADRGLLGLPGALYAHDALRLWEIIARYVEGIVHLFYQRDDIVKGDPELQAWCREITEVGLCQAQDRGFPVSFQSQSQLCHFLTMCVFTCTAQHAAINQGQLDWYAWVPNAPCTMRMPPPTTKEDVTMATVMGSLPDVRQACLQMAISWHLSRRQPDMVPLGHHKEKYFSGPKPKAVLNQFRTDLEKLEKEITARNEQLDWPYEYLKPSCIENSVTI
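Purified human 12hLO (150 nM final) in 25 mM Hepes, 0.01% Triton X-100, pH 7.0 was preincubated 15 min at room temperature with compound. Then 40 uM arachidonic acid was added, 30 min. Hydroperoxide was read by Fe-XO absorbance ratio 573/405 nm.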
* hit, by the source's call; i = inactive; ? = inconclusive; / = no result given; [ ] = dose if it differs, or a comment. Unless noted, calls come from the whole dose curve; as a rule, active = well fitted curve in the direction sought with a large enough effect; inconclusive = small, poorly fitted or top-dose-only effect, or another doubt; inactive = no such curve, though single readings can be large; an effect the other way counts as inactive or inconclusive. Potency is the fitted concentration of half-maximal effect.

SMILES	KB-3-1 cytotox	MCF10A rereplic	PINK1 modulator	SW480 rerep	KB-V1 cytotox	12-LOX inh
O=C1CO[C@H]2CN(Cc3ncc[nH]3)C[C@H]2N1Cc1ccccn1	/	/	/	/	/	114%[176 µM]
COC1CCC(OC2CC(C3(C)CCC4(CC(O)C(C)C(C(C)/C=C(\C)C(=O)C(C)CC(C)C(=O)O)O4)O3)OC3(OC(C4OC(O)(CO)C(C)CC4C)CC3C)C2C)OC1C (configuration not stated)	?	1.5µM*	-1%	?	i	40%
ClC1=C(Cl)C2(Cl)C(CBr)CC1(Cl)C2(Cl)Cl (configuration not stated)	/	19µM*	/	-6%	/	-9%[22.9 µM]
Cc1ccccc1C(O)(Cc1ccccc1)C1CN2CCC1CC2 (configuration not stated)	10µM*	4%	2%	-8%[9.22 µM]	?	?
CN1C(=O)C(Cc2ccc(OCc3ccccc3)cc2)C(=O)N(C)C1=O	i	3%	0%	-6%	i	?
C[C@]12CC[C@H](O)CC1=CC[C@H]1[C@H]3CCC(=O)[C@@]3(C)CC[C@@H]12	/	/	/	/	/	0%[57.4 µM]
COc1ccc(N2C(=O)/C(=C/c3ccc(OC)c(OC)c3)C(=O)NC2=S)cc1	i	1%	0%	5%	i	50µM*
O=c1[nH]c(=S)[nH]c(O)c1N=Nc1ccc(S(=O)(=O)N2CCOCC2)cc1	i	5%	-1%	-13%	i	?
O=[N+]([O-])/C=C\c1ccc2c(c1)OCO2	/	/	/	/	/	11µM*
Cc1cccc(-n2c(O)c(/C=C/C=Nc3ccccc3)c(=O)[nH]c2=O)c1	i	13%	7%	?	i	-22%
CCC(CC)c1cc([C@H]2CN3CC[C@H]2C[C@@H]3CNC(=O)c2cccs2)nc(-c2ccncc2)n1	/	/	/	/	/	0%
CC(=O)Nc1ccc(S(=O)(=O)NC[C@H]2C[C@@H]3CCN2C[C@@H]3c2cc(C3CCCC3)nn2C)cc1	/	/	/	/	/	35%
O=C1NC(=O)N(Cc2ccc(F)cc2)C(=O)/C1=C\C=C\c1ccco1	?	3.7µM*	-1%	8.2µM*	?	?
Cn1nc(-c2ccc(F)cc2)cc1[C@H]1CN2CC[C@H]1C[C@@H]2CNC(=O)c1ccc2c(c1)OCO2	/	/	/	/	/	26%
O=[N+]([O-])c1ccccc1CNCCc1c[nH]c2ccccc12	i	2%	3%	-2%	i	0.56µM*
Cc1nonc1OCCNc1ccc([N+](=O)[O-])c2cccnc12	i	5%	1%	0.52µM*	?	5%
COC(=O)C1=C(c2ccc(-c3ccccc3)c(F)c2)C[C@@H]2CC[C@H]1N2C(=O)NCCO	?	15%	2%	0%	?	7%
CCN(CC)CCCOC(=O)C(OC(C)C)(c1ccccc1)c1ccccc1	?	2%	-5%[38.3 µM]	?	8.2µM*	?
COc1ncc(-c2cc3c(cc2OC)C2(CCN(C(C)=O)CC2)C(=O)N3)cn1	/	/	/	/	/	-7%[176 µM]
Cc1nn(Cc2ccccc2Cl)c(Cl)c1C(=O)OCC(=O)NC(=O)NC1CCCCC1	i	?	-2%	-11%	16µM*	2%
CN(C)C(=O)Oc1ccc(C(=O)c2ccccc2)cc1	i	-3%	/	0%	i	6%
CC12CCC3C(CCC4=CC(=O)CCC43C)C1CCC2=O (configuration not stated)	/	/	/	/	/	-28%
COc1ccc(/C=N/N=C(/N)N[N+](=O)[O-])c(OC)c1	1.5µM*	?	-3%	3%	1µM*	13%
CC[C@H](C)[C@H](NC(=O)[C@H](CCCN=C(N)N)NC(=O)[C@H](CCCN=C(N)N)NC(=O)[C@H](CC(C)C)NC(=O)[C@H](Cc1ccccc1)NC(=O)CNC(=O)CNC(=O)[C@@H](N)Cc1ccc(O)cc1)C(=O)N[C@@H](CCCN=C(N)N)C(=O)N1CCC[C@H]1C(=O)N[C@@H](CCCCN)C(=O)N[C@@H](CC(C)C)C(=O)N[C@@H](CCCCN)C(=O)O	/	/	/	/	/	1%[12.5 µM]
O=C(NC[C@H]1C[C@@H]2CCN1C[C@@H]2CN1CCN(c2ccccn2)CC1)Nc1ccsc1	/	/	/	/	/	74%

Screening data from PubChem.
